Reference: PMC7862700, “An all-to-all approach to the identification of sequence-specific readers for epigenetic DNA modifications on cytosine”

Tests used:
Test in all cases: DAPPL (digital affinity profiling via proximity ligation, sequencing); 10 mM Tris-HCl pH 7.5, 50 mM NaCl, 1 mM DTT, 4% glycerol, room temperature, 30 min; GST-TFs on glutathione beads, 16-mer random dsDNA library, 0.1% formaldehyde crosslink after washing; high values mean tight binding
FEV = molecular target: T1, FEV (Homo sapiens, UniProt Q99581 1-238); conditions: protein: recombinant; tags: N-terminal GST; dsDNA, one strand shown
T1 sequence: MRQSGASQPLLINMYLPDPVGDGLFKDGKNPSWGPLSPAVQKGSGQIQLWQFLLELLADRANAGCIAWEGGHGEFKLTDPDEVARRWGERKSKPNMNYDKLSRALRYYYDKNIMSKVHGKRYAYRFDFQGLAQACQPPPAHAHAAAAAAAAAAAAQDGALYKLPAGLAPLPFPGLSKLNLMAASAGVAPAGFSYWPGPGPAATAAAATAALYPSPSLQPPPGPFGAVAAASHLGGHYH
Summary of the method: (§1)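 The binding signal reported is, for every hexamer, its read frequency for a factor over its read frequency for the tag-only sample. Reads came from pools of yeast-expressed, GST-fused human transcription factors on glutathione beads, barcoded with DNA and mixed with that sample, which were incubated with 200 nmole of a random double-stranded 16-mer DNA library in Tris/NaCl/DTT/glycerol buffer at room temperature for 30 min. After washing, the pools were crosslinked with 0.1% formaldehyde, proximity-ligated with BsaI/T4 ligase for 1 h at 37 °C, PCR-amplified and sequenced on an Illumina NextSeq500.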

ETV5 = ETV5 (Homo sapiens, UniProt P41161 1-510); conditions: protein: recombinant; tags: N-terminal GST; dsDNA, one strand shown
Chain of ETV5 (P41161 whole entry): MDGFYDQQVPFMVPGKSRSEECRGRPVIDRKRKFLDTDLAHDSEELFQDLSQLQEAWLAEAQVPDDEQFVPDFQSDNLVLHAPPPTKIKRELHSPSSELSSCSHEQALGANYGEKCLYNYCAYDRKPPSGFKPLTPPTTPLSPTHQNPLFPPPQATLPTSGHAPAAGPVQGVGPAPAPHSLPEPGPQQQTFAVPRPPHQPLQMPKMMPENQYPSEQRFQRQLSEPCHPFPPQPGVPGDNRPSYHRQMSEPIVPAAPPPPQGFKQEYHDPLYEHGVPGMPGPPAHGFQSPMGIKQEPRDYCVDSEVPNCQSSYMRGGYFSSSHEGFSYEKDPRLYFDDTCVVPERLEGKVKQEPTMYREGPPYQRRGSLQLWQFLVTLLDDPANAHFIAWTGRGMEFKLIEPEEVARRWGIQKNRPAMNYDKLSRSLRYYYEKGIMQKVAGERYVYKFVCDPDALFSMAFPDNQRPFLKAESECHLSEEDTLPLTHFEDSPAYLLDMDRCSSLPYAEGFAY
Summary of the method: as §1

HSF1 = HSF1 (Homo sapiens, UniProt Q00613 1-529); conditions: protein: recombinant; tags: N-terminal GST; chain copies: 3; dsDNA, one strand shown
Chain of HSF1 (Q00613 whole entry): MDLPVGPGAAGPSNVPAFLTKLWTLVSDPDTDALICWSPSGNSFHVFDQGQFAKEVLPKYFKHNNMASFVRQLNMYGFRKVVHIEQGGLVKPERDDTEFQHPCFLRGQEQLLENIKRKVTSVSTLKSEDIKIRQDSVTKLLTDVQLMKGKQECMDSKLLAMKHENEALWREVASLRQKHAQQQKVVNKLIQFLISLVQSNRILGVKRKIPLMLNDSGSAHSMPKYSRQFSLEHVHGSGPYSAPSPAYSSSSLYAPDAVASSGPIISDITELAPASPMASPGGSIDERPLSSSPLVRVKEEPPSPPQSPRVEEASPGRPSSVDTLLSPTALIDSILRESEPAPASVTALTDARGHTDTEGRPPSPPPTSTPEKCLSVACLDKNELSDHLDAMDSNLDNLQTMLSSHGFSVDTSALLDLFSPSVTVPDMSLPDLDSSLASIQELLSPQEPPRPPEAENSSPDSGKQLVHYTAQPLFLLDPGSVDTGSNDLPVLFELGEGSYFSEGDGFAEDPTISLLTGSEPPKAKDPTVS
Summary of the method: as §1

SPIC = molecular target: T2, SPIC (Homo sapiens, UniProt Q8N5J4 1-248); conditions: protein: recombinant; tags: N-terminal GST; dsDNA, one strand shown
T2 sequence: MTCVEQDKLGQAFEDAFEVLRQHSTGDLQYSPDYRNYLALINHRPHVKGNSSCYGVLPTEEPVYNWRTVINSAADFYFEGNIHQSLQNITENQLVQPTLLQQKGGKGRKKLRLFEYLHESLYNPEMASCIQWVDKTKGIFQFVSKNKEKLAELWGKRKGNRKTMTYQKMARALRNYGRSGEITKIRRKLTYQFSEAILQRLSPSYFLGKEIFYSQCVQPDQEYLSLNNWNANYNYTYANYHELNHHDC
Summary of the method: as §1

ELF4 = ELF4 (Homo sapiens, UniProt Q99607 1-663); conditions: protein: recombinant; tags: N-terminal GST; dsDNA, one strand shown
Chain of ELF4 (Q99607 whole entry): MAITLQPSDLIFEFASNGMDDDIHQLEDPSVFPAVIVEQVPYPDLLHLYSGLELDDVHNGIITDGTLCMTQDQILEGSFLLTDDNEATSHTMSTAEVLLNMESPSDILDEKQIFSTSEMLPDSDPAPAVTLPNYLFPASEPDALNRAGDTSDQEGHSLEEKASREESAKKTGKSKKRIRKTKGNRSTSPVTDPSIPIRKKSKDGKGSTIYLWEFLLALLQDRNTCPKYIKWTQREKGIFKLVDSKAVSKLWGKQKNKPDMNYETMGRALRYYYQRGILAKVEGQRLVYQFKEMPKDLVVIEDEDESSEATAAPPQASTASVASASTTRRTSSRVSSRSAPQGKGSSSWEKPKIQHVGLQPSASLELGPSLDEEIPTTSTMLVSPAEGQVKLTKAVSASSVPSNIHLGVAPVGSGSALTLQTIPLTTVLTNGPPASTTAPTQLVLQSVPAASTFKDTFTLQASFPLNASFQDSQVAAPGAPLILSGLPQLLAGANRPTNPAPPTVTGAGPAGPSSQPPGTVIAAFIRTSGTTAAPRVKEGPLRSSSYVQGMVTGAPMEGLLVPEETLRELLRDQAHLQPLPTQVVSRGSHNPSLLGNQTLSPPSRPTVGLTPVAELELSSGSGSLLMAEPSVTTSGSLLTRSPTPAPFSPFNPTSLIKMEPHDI
Summary of the method: as §1

ELK4 = molecular target: T3, ELK4 (Homo sapiens, UniProt P28324-2 1-405); conditions: protein: recombinant; tags: N-terminal GST; dsDNA, one strand shown
T3 sequence: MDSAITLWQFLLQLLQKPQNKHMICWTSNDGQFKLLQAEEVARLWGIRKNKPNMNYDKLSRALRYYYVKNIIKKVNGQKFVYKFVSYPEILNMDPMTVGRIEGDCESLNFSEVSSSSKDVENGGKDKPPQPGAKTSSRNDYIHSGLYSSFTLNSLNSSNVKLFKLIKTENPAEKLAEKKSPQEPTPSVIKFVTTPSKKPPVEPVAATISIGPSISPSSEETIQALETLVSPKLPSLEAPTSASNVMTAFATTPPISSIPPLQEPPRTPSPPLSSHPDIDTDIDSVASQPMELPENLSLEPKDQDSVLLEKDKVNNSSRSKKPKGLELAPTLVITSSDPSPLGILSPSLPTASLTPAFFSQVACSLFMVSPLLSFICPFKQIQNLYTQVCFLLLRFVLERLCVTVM
Summary of the method: as §1

ETV2 = molecular target: T4, ETV2 (Homo sapiens, UniProt O00321 1-342); conditions: protein: recombinant; tags: N-terminal GST; dsDNA, one strand shown
T4 sequence: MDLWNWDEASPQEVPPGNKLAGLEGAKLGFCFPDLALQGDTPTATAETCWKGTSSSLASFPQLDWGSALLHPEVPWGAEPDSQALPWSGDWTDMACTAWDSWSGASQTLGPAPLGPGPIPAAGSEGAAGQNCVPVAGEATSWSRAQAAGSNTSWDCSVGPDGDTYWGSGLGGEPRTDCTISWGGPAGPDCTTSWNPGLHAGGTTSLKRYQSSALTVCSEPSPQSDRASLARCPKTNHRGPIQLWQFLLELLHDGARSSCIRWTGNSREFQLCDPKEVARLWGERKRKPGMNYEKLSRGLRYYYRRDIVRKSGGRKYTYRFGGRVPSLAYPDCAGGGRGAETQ
Summary of the method: as §1

ELF3 = molecular target: T5, ELF3 (Homo sapiens, UniProt P78545 1-371); conditions: protein: recombinant; tags: N-terminal GST; dsDNA, one strand shown
T5 sequence: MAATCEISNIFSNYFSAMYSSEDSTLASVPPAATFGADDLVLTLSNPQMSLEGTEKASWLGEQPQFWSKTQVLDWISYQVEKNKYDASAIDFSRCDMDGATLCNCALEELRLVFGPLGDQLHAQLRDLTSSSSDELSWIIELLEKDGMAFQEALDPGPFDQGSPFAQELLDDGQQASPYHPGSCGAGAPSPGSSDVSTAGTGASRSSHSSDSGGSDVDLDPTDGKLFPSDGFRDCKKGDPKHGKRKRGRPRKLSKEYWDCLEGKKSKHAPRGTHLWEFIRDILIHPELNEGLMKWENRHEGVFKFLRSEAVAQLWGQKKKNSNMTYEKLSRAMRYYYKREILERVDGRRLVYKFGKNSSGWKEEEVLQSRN
Summary of the method: as §1

ETV1 = ETV1 (Homo sapiens, UniProt P50549 1-477); conditions: protein: recombinant; tags: N-terminal GST; dsDNA, one strand shown
Chain of ETV1 (P50549 whole entry): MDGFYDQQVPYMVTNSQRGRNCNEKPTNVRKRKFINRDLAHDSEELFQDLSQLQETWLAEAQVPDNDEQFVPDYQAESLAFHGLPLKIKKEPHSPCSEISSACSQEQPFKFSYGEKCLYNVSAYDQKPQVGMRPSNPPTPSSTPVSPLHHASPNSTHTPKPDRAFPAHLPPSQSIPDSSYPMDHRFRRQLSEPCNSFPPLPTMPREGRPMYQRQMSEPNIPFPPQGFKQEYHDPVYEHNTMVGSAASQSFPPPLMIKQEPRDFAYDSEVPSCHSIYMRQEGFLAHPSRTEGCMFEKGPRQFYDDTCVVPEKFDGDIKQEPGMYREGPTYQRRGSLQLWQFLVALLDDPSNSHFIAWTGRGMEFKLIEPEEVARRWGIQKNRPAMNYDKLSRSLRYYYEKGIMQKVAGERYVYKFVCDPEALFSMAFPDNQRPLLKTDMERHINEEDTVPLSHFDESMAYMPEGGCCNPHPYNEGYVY
Summary of the method: as §1

ERF = molecular target: T6, ERF (Homo sapiens, UniProt P50548 1-548); conditions: protein: recombinant; tags: N-terminal GST; dsDNA, one strand shown
T6 sequence: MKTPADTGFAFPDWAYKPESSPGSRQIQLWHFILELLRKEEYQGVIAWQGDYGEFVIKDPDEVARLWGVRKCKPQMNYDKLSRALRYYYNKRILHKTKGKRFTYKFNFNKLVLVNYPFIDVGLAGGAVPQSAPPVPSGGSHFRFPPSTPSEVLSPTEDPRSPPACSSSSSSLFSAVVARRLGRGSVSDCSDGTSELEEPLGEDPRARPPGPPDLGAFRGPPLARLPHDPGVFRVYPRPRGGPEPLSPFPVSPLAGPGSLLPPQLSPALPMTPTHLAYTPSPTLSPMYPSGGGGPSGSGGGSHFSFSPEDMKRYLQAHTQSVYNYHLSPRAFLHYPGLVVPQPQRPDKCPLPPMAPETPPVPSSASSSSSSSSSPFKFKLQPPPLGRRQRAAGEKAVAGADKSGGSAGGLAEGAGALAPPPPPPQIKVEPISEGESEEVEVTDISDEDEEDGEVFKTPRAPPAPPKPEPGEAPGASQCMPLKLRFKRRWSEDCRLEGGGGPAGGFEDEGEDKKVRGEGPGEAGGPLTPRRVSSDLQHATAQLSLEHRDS
Summary of the method: as §1

ETV3L = molecular target: T7, ETV3L (Homo sapiens, UniProt Q6ZN32 1-361); conditions: protein: recombinant; tags: N-terminal GST; dsDNA, one strand shown
T7 sequence: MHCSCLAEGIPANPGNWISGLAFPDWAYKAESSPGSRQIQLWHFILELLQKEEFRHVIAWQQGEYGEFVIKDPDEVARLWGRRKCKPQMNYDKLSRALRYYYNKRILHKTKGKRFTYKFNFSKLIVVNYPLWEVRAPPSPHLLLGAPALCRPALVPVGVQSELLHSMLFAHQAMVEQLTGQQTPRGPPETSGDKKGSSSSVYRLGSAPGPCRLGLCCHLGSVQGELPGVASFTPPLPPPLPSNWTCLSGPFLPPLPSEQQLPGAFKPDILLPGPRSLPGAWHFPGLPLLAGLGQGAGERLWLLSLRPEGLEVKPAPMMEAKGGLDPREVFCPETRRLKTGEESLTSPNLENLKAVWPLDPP
Summary of the method: as §1

ETS2 = molecular target: T8, ETS2 (Homo sapiens, UniProt P15036 1-469); conditions: protein: recombinant; tags: N-terminal GST; dsDNA, one strand shown
T8 sequence: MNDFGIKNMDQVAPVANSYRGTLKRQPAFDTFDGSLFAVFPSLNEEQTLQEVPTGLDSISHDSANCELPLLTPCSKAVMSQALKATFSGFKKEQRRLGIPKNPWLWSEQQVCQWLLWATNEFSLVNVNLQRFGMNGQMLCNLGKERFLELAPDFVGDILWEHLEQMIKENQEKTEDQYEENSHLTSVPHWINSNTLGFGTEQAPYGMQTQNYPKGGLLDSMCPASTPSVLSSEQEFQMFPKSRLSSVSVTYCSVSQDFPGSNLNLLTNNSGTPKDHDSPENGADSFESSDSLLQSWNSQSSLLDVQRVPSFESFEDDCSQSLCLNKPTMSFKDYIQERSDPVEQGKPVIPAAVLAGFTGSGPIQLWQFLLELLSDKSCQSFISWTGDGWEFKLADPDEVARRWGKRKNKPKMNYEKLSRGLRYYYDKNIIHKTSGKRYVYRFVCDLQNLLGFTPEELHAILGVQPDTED
Summary of the method: as §1

SPDEF = molecular target: T9, SPDEF (Homo sapiens, UniProt O95238 1-335); conditions: protein: recombinant; tags: N-terminal GST; dsDNA, one strand shown
T9 sequence: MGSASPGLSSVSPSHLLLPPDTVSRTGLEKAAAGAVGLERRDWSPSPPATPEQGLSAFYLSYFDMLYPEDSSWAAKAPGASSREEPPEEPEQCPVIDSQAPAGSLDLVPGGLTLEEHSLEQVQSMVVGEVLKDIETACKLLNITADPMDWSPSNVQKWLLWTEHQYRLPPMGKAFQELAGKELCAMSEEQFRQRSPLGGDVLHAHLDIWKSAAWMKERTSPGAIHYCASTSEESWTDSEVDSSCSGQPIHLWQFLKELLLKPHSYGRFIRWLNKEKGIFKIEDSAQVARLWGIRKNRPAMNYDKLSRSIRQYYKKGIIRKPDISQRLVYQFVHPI
Summary of the method: as §1

ETV7 = molecular target: T10, ETV7 (Homo sapiens, UniProt Q9Y603 1-341); conditions: protein: recombinant; tags: N-terminal GST; dsDNA, one strand shown
T10 sequence: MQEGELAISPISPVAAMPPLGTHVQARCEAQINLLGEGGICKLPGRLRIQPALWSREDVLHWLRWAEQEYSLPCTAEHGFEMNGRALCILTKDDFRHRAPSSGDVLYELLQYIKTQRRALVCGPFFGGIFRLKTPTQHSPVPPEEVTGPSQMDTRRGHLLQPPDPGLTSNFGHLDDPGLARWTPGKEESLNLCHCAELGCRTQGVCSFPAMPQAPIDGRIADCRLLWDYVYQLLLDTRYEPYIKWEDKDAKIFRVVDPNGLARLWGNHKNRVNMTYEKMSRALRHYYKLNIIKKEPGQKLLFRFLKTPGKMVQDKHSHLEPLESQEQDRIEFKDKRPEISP
Summary of the method: as §1

ELF5 = molecular target: T11, ELF5 (Homo sapiens, UniProt Q9UKW6-2 1-255); conditions: protein: recombinant; tags: N-terminal GST; dsDNA, one strand shown
T11 sequence: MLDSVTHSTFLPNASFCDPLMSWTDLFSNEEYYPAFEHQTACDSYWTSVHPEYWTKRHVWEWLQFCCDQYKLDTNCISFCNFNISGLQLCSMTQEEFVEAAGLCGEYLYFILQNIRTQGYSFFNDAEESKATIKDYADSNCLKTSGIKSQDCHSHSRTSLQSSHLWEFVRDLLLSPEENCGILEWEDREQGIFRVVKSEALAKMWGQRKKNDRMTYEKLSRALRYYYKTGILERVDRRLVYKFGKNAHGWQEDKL
Summary of the method: as §1

ETV3 = molecular target: T12, ETV3 (Homo sapiens, UniProt P41162-2 1-143); conditions: protein: recombinant; tags: N-terminal GST; dsDNA, one strand shown
T12 sequence: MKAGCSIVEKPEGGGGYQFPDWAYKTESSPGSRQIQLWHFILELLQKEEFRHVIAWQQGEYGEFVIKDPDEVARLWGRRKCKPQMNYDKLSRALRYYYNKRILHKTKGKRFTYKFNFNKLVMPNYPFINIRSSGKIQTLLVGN
Summary of the method: as §1

ETV6 = ETV6 (Homo sapiens, UniProt P41212 1-452); conditions: protein: recombinant; tags: N-terminal GST; dsDNA, one strand shown
Chain of ETV6 (P41212 whole entry): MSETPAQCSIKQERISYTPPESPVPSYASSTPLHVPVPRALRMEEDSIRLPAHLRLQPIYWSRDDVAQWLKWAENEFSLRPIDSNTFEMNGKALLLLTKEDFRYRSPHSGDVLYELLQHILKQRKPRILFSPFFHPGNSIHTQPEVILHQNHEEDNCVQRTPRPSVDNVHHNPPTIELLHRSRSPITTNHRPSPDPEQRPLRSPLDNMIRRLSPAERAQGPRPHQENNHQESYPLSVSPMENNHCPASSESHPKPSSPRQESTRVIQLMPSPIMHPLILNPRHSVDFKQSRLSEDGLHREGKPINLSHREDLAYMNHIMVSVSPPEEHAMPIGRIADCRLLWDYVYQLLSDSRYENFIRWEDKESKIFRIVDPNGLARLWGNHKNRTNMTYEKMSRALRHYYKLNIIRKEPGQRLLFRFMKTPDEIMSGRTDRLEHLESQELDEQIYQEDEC
Summary of the method: as §1

Sequence: AGTTTC
- binding signal (FEV): 1.23 fold enrichment (6-mer frequency, TF over GST control)
- binding signal (ETV5): 1.33 fold enrichment (6-mer frequency, TF over GST control)
- binding signal (HSF1): 1.38 fold enrichment (6-mer frequency, TF over GST control)
- binding signal (SPIC): 1.16 fold enrichment (6-mer frequency, TF over GST control)
- binding signal (ELF4): 1.2 fold enrichment (6-mer frequency, TF over GST control)
- binding signal (ELK4): 1.13 fold enrichment (6-mer frequency, TF over GST control)
- binding signal (ETV2): 1.21 fold enrichment (6-mer frequency, TF over GST control)
- binding signal (ELF3): 1.14 fold enrichment (6-mer frequency, TF over GST control)
- binding signal (ETV1): 1.29 fold enrichment (6-mer frequency, TF over GST control)
- binding signal (ERF): 1.22 fold enrichment (6-mer frequency, TF over GST control)
- binding signal (ETV3L): 1.33 fold enrichment (6-mer frequency, TF over GST control)
- binding signal (ETS2): 1.3 fold enrichment (6-mer frequency, TF over GST control)
- binding signal (SPDEF): 1.19 fold enrichment (6-mer frequency, TF over GST control)
- binding signal (ETV7): 1.29 fold enrichment (6-mer frequency, TF over GST control)
- binding signal (ELF5): 1.65 fold enrichment (6-mer frequency, TF over GST control)
- binding signal (ETV3): 1.36 fold enrichment (6-mer frequency, TF over GST control)
- binding signal (ETV6): 1.29 fold enrichment (6-mer frequency, TF over GST control)
